The values below come from PubChem BioAssay (NCI).

The panel holds about 83,000 compounds, 20% with a hit somewhere; the sample as a whole holds those more often.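 How to read the values: 0–100, growth inhibition (40 = 60% inhibited); 0, no net growth; -100 to 0, cell death (-40 = 40% of starting cells died; -100 = all dead).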 Values without a mark were called inactive. Calls of active or inactive are those of the source. The calls were made as follows: active = growth percent below 10; inactive = the rest.

Some test systems named below: NCI-H23 lung; NCI-H226 lung; NCI-H322M lung; HOP-62 NSCLC; NCI-H460 lung; HOP-92 NSCLC; NCI-H522 lung; A549/ATCC NSCLC; 786-0 renal; COLO 205 colon; DU-145 prostate; K-562 leukemia; MDA-MB-231 breast; RXF 393 renal; SF-268 CNS; SF-295 CNS; SF-539 CNS; UACC-257 melanoma; M14 melanoma.
Holding throughout (experiment): NCI-60 one-dose screen, 48 h (100 = growth as untreated, 0 = no growth, -100 = all killed)
What all share (conditions): 10 µM unless noted

For the compound `Oc1ccccc1/C=N\NC(=S)Nc1ccc(F)cc1`, the growth with NCI-H23 lung was 30.4%; with NCI-H226 lung, 25.7%; in the experiment on NCI-H322M lung it was 30.1%; with HOP-62 NSCLC it was 36.5%; in the experiment on NCI-H460 lung, 4.08% (active); in the experiment on HOP-92 NSCLC, 46.4%. Also, the growth in the experiment with NCI-H522 lung was 21.4%; with A549/ATCC NSCLC, 22.1%; in the experiment with 786-0 renal it was 16.6%; in the experiment on COLO 205 colon it was 50.3%; in the experiment with DU-145 prostate it was 30.4%; with K-562 leukemia, 14.9%. Besides, the growth is 49% in the experiment with MDA-MB-231 breast; 20.1% in the experiment with RXF 393 renal; 27.8% in the experiment on SF-268 CNS; 11.6% in the experiment on SF-295 CNS; 23.9% in the experiment on SF-539 CNS; 15.4% with UACC-257 melanoma. For the same compound, in the experiment on M14 melanoma, the growth is -30.4% (active).
In the case of `S=c1[nH]nc2ccccn12`, the growth is 104% with NCI-H23 lung; 122% with NCI-H226 lung; 105% in the experiment with NCI-H322M lung; 102% in the experiment with HOP-62 NSCLC; 109% with NCI-H460 lung; 100% with HOP-92 NSCLC. The growth in the experiment with NCI-H522 lung is 82.3%; in the experiment with A549/ATCC NSCLC, 106%; in the experiment on 786-0 renal, 112%; in the experiment with COLO 205 colon, 118%; in the experiment with DU-145 prostate, 114%; with K-562 leukemia, 92.6%. In addition, the growth in the experiment on MDA-MB-231 breast was 103%; with RXF 393 renal it was 119%; in the experiment with SF-268 CNS, 117%; in the experiment on SF-295 CNS, 108%; in the experiment on SF-539 CNS it was 99.1%; in the experiment on UACC-257 melanoma, 108%. For the same compound, the growth in the experiment on M14 melanoma is 108%.
For `COc1c(N)c2c(c([N+](=O)[O-])c1OC)C(=O)OC2`, the growth was 120% with NCI-H23 lung; 110% with NCI-H226 lung; 99.8% with NCI-H322M lung; 107% in the experiment with HOP-62 NSCLC; 113% in the experiment on NCI-H460 lung; 92.3% with HOP-92 NSCLC. Besides, the growth with NCI-H522 lung is 98.6%; in the experiment with A549/ATCC NSCLC it was 96.1%; in the experiment with 786-0 renal, 102%; in the experiment with COLO 205 colon, 116%; in the experiment with DU-145 prostate it was 116%; in the experiment with K-562 leukemia it was 119%. Moreover, the growth with MDA-MB-231 breast is 115%; in the experiment with RXF 393 renal, 112%; with SF-268 CNS it was 106%; in the experiment on SF-295 CNS, 107%; with SF-539 CNS, 104%; in the experiment on UACC-257 melanoma, 102%. Besides, the growth in the experiment on M14 melanoma is 109%.
On to `O=[N+]([O-])c1cccc(/C=N\Nc2ccccc2)c1`, for which the growth with NCI-H23 lung was 88.5%; in the experiment with NCI-H226 lung, 70.1%; in the experiment with NCI-H322M lung it was 81.1%; with HOP-62 NSCLC, 84%; in the experiment on NCI-H460 lung it was 77.1%; in the experiment on HOP-92 NSCLC, 66%. Moreover, the growth with NCI-H522 lung is 54.9%; in the experiment with A549/ATCC NSCLC, 67.4%; in the experiment on 786-0 renal, 74.4%; with COLO 205 colon it was 85.4%; in the experiment on DU-145 prostate, 80.2%; in the experiment on K-562 leukemia, 16.6%. Besides, the growth was 55.7% in the experiment with MDA-MB-231 breast; 101% in the experiment on RXF 393 renal; 62.5% in the experiment on SF-268 CNS; 49.2% in the experiment on SF-295 CNS; 96.7% in the experiment with SF-539 CNS; 95.3% with UACC-257 melanoma. For the same compound, the growth with M14 melanoma is 33.7%.
For `CCOC(=O)c1ccc2c(c1)[n+](=O)c(C(=O)C1CCCS1)c(C(F)(F)F)n2[O-]` (stereo unspecified), the growth in the experiment on NCI-H23 lung was -87% (active); in the experiment with NCI-H226 lung it was -54.9% (active); in the experiment on NCI-H322M lung, -87.6% (active); in the experiment with HOP-62 NSCLC it was -90.6% (active); in the experiment on NCI-H460 lung, -73.7% (active); in the experiment on HOP-92 NSCLC, -83.6% (active). In addition, the growth with NCI-H522 lung is -83.3% (active); in the experiment on A549/ATCC NSCLC, -94.9% (active); with 786-0 renal it was -92.3% (active); with COLO 205 colon, -84.8% (active); with DU-145 prostate, -96.5% (active); in the experiment with K-562 leukemia, -52.6% (active). In addition, the growth with MDA-MB-231 breast was -76.8% (active); in the experiment on RXF 393 renal, -92.3% (active); with SF-268 CNS, -89.6% (active); with SF-295 CNS it was -88% (active); in the experiment with SF-539 CNS, -83.8% (active); in the experiment with UACC-257 melanoma it was -90.4% (active). Further, the growth with M14 melanoma is -96.6% (active).
Consider `C/C(=N\Nc1cc(C)c2cc(C)ccc2n1)c1ccccn1`, for which the growth with NCI-H23 lung was 10.2%; in the experiment with NCI-H226 lung, -5.19% (active); in the experiment on NCI-H322M lung, -9.38% (active); with HOP-62 NSCLC, 10.1%; in the experiment with NCI-H460 lung it was -68.7% (active); in the experiment on HOP-92 NSCLC, -11% (active). Further, the growth in the experiment with NCI-H522 lung was -93.5% (active); in the experiment with A549/ATCC NSCLC, 1.9% (active); in the experiment on 786-0 renal, -73.3% (active); in the experiment on COLO 205 colon it was -99.9% (active); with DU-145 prostate it was 21%; in the experiment on K-562 leukemia, -40.8% (active). The growth in the experiment with MDA-MB-231 breast was -89.1% (active); in the experiment on RXF 393 renal, -88.2% (active); in the experiment on SF-268 CNS it was -4.43% (active); with SF-539 CNS, -92.4% (active); in the experiment on UACC-257 melanoma it was -73.5% (active); in the experiment on M14 melanoma, -82.9% (active).
With `CC1c2ccccc2N(S(=O)(=O)c2ccccc2)C1C` (stereo unspecified), the growth in the experiment with NCI-H23 lung is 89.4%; with NCI-H226 lung, 88.4%; with NCI-H322M lung, 102%; in the experiment with HOP-62 NSCLC, 95.4%; in the experiment with NCI-H460 lung, 115%; with HOP-92 NSCLC, 86.8%. For the same compound, the growth in the experiment on NCI-H522 lung is 76.9%; in the experiment with A549/ATCC NSCLC, 92%; with 786-0 renal, 102%; in the experiment with COLO 205 colon, 97.6%; in the experiment with DU-145 prostate, 102%; in the experiment with K-562 leukemia it was 34.1%. Also, the growth with MDA-MB-231 breast is 91.2%; with RXF 393 renal, 88%; in the experiment with SF-268 CNS it was 102%; in the experiment on SF-295 CNS, 94.9%; with SF-539 CNS it was 104%; in the experiment with UACC-257 melanoma it was 93.6%. For the same compound, the growth in the experiment with M14 melanoma was 77.6%.
On to `CC(=O)O[C@H]1CC[C@@]2(C)[C@@H](CC[C@@H]3[C@@H]2CC(=O)[C@@]2(C)[C@H]3C[C@@H](C3CCCC3=O)[C@@H]2C(C)=O)C1` (stereo partly specified), for which the growth in the experiment with NCI-H23 lung was 107%; in the experiment on NCI-H226 lung, 112%; in the experiment on NCI-H322M lung, 106%; with HOP-62 NSCLC it was 100%; in the experiment with NCI-H460 lung, 111%; in the experiment on HOP-92 NSCLC, 93.1%. Further, the growth with NCI-H522 lung is 82.5%; in the experiment on A549/ATCC NSCLC, 101%; in the experiment with 786-0 renal, 105%; in the experiment on COLO 205 colon, 116%; in the experiment on DU-145 prostate, 117%; in the experiment with K-562 leukemia, 105%. Besides, the growth is 98.8% in the experiment on MDA-MB-231 breast; 132% in the experiment on RXF 393 renal; 112% in the experiment on SF-268 CNS; 112% in the experiment on SF-295 CNS; 105% in the experiment with SF-539 CNS; 109% in the experiment on UACC-257 melanoma. Further, the growth with M14 melanoma was 97.8%.
